Assay results published in article PMC5540273 (PLoS ONE, 2017).
Where two headings read alike, the source gives them in different places.

Experiments:
SRPK3 = settings: concentration: 1 μM, replicates: in singlicate; n = 1
STK16 = settings: concentration: 1 μM, replicates: in singlicate; n = 1
STK33 = settings: concentration: 1 μM, replicates: in singlicate; n = 1
STK35 = settings: concentration: 1 μM, replicates: in singlicate; n = 1
STK36 = settings: concentration: 1 μM, replicates: in singlicate; n = 1
STK39 = settings: concentration: 1 μM, replicates: in singlicate; n = 1
SYK = settings: concentration: 1 μM, replicates: in singlicate; n = 1
SgK110 = settings: concentration: 1 μM, replicates: in singlicate; n = 1
TAK1 = tested on: T1, TAK1; settings: concentration: 1 μM, replicates: in singlicate; n = 1
T1 construct: gene MAP3K7

TAOK1 = settings: concentration: 1 μM, replicates: in singlicate; n = 1
TAOK2 = settings: concentration: 1 μM, replicates: in singlicate; n = 1
TAOK3 = settings: concentration: 1 μM, replicates: in singlicate; n = 1
TBK1 = settings: concentration: 1 μM, replicates: in singlicate; n = 1
TEC = settings: concentration: 1 μM, replicates: in singlicate; n = 1
TESK1 = settings: concentration: 1 μM, replicates: in singlicate; n = 1
TGFBR1 = settings: n = 1
TGFBR2 = settings: concentration: 1 μM, replicates: in singlicate; n = 1
TIE1 = settings: concentration: 1 μM, replicates: in singlicate; n = 1
TIE2 = tested on: T2, TIE2; settings: concentration: 1 μM, replicates: in singlicate; n = 1
T2 construct: gene TEK

TLK1 = settings: concentration: 1 μM, replicates: in singlicate; n = 1
[1] = concentration: 1 μM, replicates: in singlicate
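Note: KINOMEscan kinase panel screen.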

Cl.Oc1cccc(Nc2ccnc3cc(-c4ccncc4)ccc23)c1 [GW494601]
%Inh (SRPK3): 0% | %Inh (STK16): 26% | %Inh (STK33): 41% | %Inh (STK35): 0% | %Inh (STK36): 0% | %Inh (STK39): 1% | %Inh (SYK): 82% | %Inh (SgK110): 0% | %Inh (TAK1): 41% | %Inh (TAOK1): 0% | %Inh (TAOK2): 0% | %Inh (TAOK3): 0% | %Inh (TBK1): 9% | %Inh (TEC): 1% | %Inh (TESK1): 16% | %Inh (TGFBR1; [1]): 76% | %Inh (TGFBR2): 99.5% | %Inh (TIE1): 50% | %Inh (TIE2): 48% | %Inh (TLK1): 0%

N#Cc1ccc(-c2cc(-c3c[nH]nc3-c3ccccn3)ccn2)cc1 [GW693028]
%Inh (SRPK3): 14% | %Inh (STK16): 0% | %Inh (STK33): 4% | %Inh (STK35): 0% | %Inh (STK36): 0% | %Inh (STK39): 16% | %Inh (SYK): 5% | %Inh (SgK110): 5% | %Inh (TAK1): 0% | %Inh (TAOK1): 0% | %Inh (TAOK2): 0% | %Inh (TAOK3): 0% | %Inh (TBK1): 6% | %Inh (TEC): 44% | %Inh (TESK1): 23% | %Inh (TGFBR1; 1 µM): 87% | %Inh (TGFBR2): 83% | %Inh (TIE1): 0% | %Inh (TIE2): 0% | %Inh (TLK1): 0%

Cc1nnc(-c2ccc3ncc(-c4ccc(S(C)=O)cc4)n3c2)o1 (stereo not shown)
%Inh (SRPK3): 0% | %Inh (STK16): 0% | %Inh (STK33): 1% | %Inh (STK35): 1% | %Inh (STK36): 9% | %Inh (STK39): 25% | %Inh (SYK): 0% | %Inh (SgK110): 0% | %Inh (TAK1): 8% | %Inh (TAOK1): 0% | %Inh (TAOK2): 0% | %Inh (TAOK3): 0% | %Inh (TBK1): 15% | %Inh (TEC): 7% | %Inh (TESK1): 0% | %Inh (TGFBR1; [1]): 9% | %Inh (TGFBR2): 0% | %Inh (TIE1): 5% | %Inh (TIE2): 6% | %Inh (TLK1): 23%

COC(=O)Nc1nc2cc(Oc3ccc(NC(=O)Nc4cc(F)ccc4F)cc3)ccc2[nH]1.Cl [GW701424]
%Inh (SRPK3): 0% | %Inh (STK16): 0% | %Inh (STK33): 0% | %Inh (STK35): 0% | %Inh (STK36): 0% | %Inh (STK39): 7% | %Inh (SYK): 0% | %Inh (SgK110): 0% | %Inh (TAK1): 8% | %Inh (TAOK1): 0% | %Inh (TAOK2): 0% | %Inh (TAOK3): 0% | %Inh (TBK1): 9% | %Inh (TEC): 0% | %Inh (TESK1): 73% | %Inh (TGFBR1; [1]): 27% | %Inh (TGFBR2): 0% | %Inh (TIE1): 93.2% | %Inh (TIE2): 73% | %Inh (TLK1): 0%

CN1c2ccc(CNc3ccc(F)cc3)cc2-c2c(cnn2C)S1(=O)=O
%Inh (SRPK3): 0% | %Inh (STK16): 0% | %Inh (STK33): 0% | %Inh (STK35): 0% | %Inh (STK36): 0% | %Inh (STK39): 0% | %Inh (SYK): 27% | %Inh (SgK110): 0% | %Inh (TAK1): 0% | %Inh (TAOK1): 0% | %Inh (TAOK2): 23% | %Inh (TAOK3): 0% | %Inh (TBK1): 0% | %Inh (TEC): 0% | %Inh (TESK1): 0% | %Inh (TGFBR1; [1]): 0% | %Inh (TGFBR2): 0% | %Inh (TIE1): 0% | %Inh (TIE2): 0% | %Inh (TLK1): 16%

Cc1c(Cn2c(C)nn3c(=O)cc(N4CCOC(C)C4)nc23)cccc1C(F)(F)F (stereo not shown) [GSK2344444]
%Inh (SRPK3): 0% | %Inh (STK16): 0% | %Inh (STK33): 0% | %Inh (STK35): 0% | %Inh (STK36): 0% | %Inh (STK39): 6% | %Inh (SYK): 12% | %Inh (SgK110): 0% | %Inh (TAK1): 0% | %Inh (TAOK1): 0% | %Inh (TAOK2): 0% | %Inh (TAOK3): 0% | %Inh (TBK1): 0% | %Inh (TEC): 0% | %Inh (TESK1): 0% | %Inh (TGFBR1; [1]): 0% | %Inh (TGFBR2): 0% | %Inh (TIE1): 7% | %Inh (TIE2): 0% | %Inh (TLK1): 0%

NS(=O)(=O)c1cccc(-c2ccc3nccc(-c4cccc(S(N)(=O)=O)c4)c3c2)c1 [GW867253]
%Inh (SRPK3): 23% | %Inh (STK16): 12% | %Inh (STK33): 0% | %Inh (STK35): 0% | %Inh (STK36): 0% | %Inh (STK39): 0% | %Inh (SYK): 1% | %Inh (SgK110): 0% | %Inh (TAK1): 6% | %Inh (TAOK1): 2% | %Inh (TAOK2): 31% | %Inh (TAOK3): 6% | %Inh (TBK1): 15% | %Inh (TEC): 0% | %Inh (TESK1): 7% | %Inh (TGFBR1; [1]): 0% | %Inh (TGFBR2): 0% | %Inh (TIE1): 5% | %Inh (TIE2): 0% | %Inh (TLK1): 3%

CC(C)Oc1ccc2c(-c3ccnc(Nc4ccc(N5CCN(C)CC5)cc4)n3)cnn2n1 [GW696155]
%Inh (SRPK3): 79% | %Inh (STK16): 98.8% | %Inh (STK33): 81% | %Inh (STK35): 45% | %Inh (STK36): 70% | %Inh (STK39): 89% | %Inh (SYK): 10% | %Inh (SgK110): 29% | %Inh (TAK1): 56% | %Inh (TAOK1): 76% | %Inh (TAOK2): 79% | %Inh (TAOK3): 70% | %Inh (TBK1): 97.9% | %Inh (TEC): 0% | %Inh (TESK1): 12% | %Inh (TGFBR1; [1]): 29% | %Inh (TGFBR2): 35% | %Inh (TIE1): 80% | %Inh (TIE2): 0% | %Inh (TLK1): 95.3%

CCc1ccnc(/C=C/c2n[nH]c3cc(Sc4ccccc4C(=O)NC)ccc23)c1
%Inh (SRPK3): 14% | %Inh (STK16): 0% | %Inh (STK33): 4% | %Inh (STK35): 0% | %Inh (STK36): 12% | %Inh (STK39): 0% | %Inh (SYK): 0% | %Inh (SgK110): 47% | %Inh (TAK1): 1% | %Inh (TAOK1): 0% | %Inh (TAOK2): 100% | %Inh (TAOK3): 0% | %Inh (TBK1): 0% | %Inh (TEC): 3% | %Inh (TESK1): 8% | %Inh (TGFBR1; [1]): 0% | %Inh (TGFBR2): 0% | %Inh (TIE1): 48% | %Inh (TIE2): 8% | %Inh (TLK1): 0%

COc1cc2c(cc1OC[C@@H](O)CO)ncc1c3ccc(C#N)cc3[nH]c21
%Inh (SRPK3): 25% | %Inh (STK16): 0% | %Inh (STK33): 36% | %Inh (STK35): 0% | %Inh (STK36): 0% | %Inh (STK39): 0% | %Inh (SYK): 0% | %Inh (SgK110): 0% | %Inh (TAK1): 81% | %Inh (TAOK1): 0% | %Inh (TAOK2): 0% | %Inh (TAOK3): 0% | %Inh (TBK1): 68% | %Inh (TEC): 0% | %Inh (TESK1): 0% | %Inh (TGFBR1; [1]): 23% | %Inh (TGFBR2): 0% | %Inh (TIE1): 0% | %Inh (TIE2): 0% | %Inh (TLK1): 11%

COc1ccc(Nc2nccc(N3CCC(NC(=O)Nc4cc(C)ccc4C)C3)n2)cc1 (stereo not shown) [GSK1379741]
%Inh (SRPK3): 0% | %Inh (STK16): 7% | %Inh (STK33): 0% | %Inh (STK35): 0% | %Inh (STK36): 100% | %Inh (STK39): 9% | %Inh (SYK): 0% | %Inh (SgK110): 0% | %Inh (TAK1): 0% | %Inh (TAOK1): 0% | %Inh (TAOK2): 0% | %Inh (TAOK3): 0% | %Inh (TBK1): 0% | %Inh (TEC): 20% | %Inh (TESK1): 14% | %Inh (TGFBR1; [1]): 0% | %Inh (TGFBR2): 0% | %Inh (TIE1): 0% | %Inh (TIE2): 0% | %Inh (TLK1): 0%
